# Among all 16,000 compounds or so, about 4,000 (25%) were called active. Not shown: some 26% with an inconclusive outcome. The call rests on the fitted dose curve; in most records, active means well fitted curve in the direction sought with a large enough effect; inconclusive means small, poorly fitted or top-dose-only effect, or effect the other way; inactive means no such curve, though single readings can be large or run the other way. These entries were drawn from the full list. Peptide text beside a SMILES is read from it.
# Target: Cytochrome P450 2C9 (Homo sapiens) (UniProt P11712)
# Test: Cytochrome panel assay with activity outcomes
# Details: recombinant CYP, pro-luciferin dealkylation, luminescence, p450-cyp2c9; series mostly up to 57.1 µM
# On the % scale 0 is the no-effect control and ±100 the full control effect.
# Cytochrome P450 2C9 (Homo sapiens), sequence (P11712 whole entry, looked up): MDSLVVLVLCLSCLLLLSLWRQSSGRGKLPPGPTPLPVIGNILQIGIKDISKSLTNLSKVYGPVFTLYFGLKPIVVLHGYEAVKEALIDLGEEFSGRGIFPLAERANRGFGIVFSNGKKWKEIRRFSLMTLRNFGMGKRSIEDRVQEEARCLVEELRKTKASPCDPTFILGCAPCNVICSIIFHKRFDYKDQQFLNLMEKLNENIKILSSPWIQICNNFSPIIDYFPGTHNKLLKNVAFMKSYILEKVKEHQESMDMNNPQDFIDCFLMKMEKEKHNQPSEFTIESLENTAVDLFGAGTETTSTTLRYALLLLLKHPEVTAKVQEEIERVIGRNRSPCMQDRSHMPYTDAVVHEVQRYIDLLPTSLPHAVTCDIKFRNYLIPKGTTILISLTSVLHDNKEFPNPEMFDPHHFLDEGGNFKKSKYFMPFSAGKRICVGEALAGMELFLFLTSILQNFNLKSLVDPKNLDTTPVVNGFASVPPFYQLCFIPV
SMILES,AC50,"activity, negative = inhibition"
CN(C)C(=O)c1ccc(-c2nccc(-n3ccnc3)n2)cc1,–,17.2% [at 2.29 µM] (inactive)
CN(C)C(=O)c1ccc(-c2ccc3ncnc(N4CCOCC4)c3c2)cc1,–,20.2% [at 2.29 µM] (inactive)
Cc1cc(-c2ccccc2)nnc1NCCN1CCOCC1,inactive,–
COc1ccc(C(=O)N2CCC3(CCCN(Cc4ccccc4OC)C3)CC2)cc1,inactive,–
Cc1ccc(NC(=O)Nc2nc(-c3ccc(C)s3)cs2)cc1,3.55 µM (active),–
CC[C@H](NC(C)C)[C@H](O)c1ccc(O)c(O)c1,inactive,–
COC(=O)CCCC(=O)O,–,-1.69% [at 11.4 µM] (inactive)
CNc1ncnc2ccc(-c3ccccc3C#N)cc12,–,-10.6% [at 2.29 µM] (inactive)
CC(C)CC(=O)N[C@H](C(=O)N[C@H](C(=O)N[C@@H](CC(C)C)[C@H](O)CC(=O)N[C@@H](C)C(=O)N[C@@H](CC(C)C)[C@H](O)CC(=O)O)C(C)C)C(C)C,inactive,–
COc1ccc(C2=NC(C(F)(F)F)(C(F)(F)F)c3c(n(C)c(=O)n(C)c3=O)N2)cc1,8.91 µM (active),–
COC(=O)[C@@]1(Cc2ccccc2)[C@H]2c3cc(C(=O)N4CCCC4)n(Cc4ccccn4)c3C[C@H]2CN1C(=O)c1ccccc1,0.2 µM (active),–
Nc1nc(-c2cccc([N+](=O)[O-])c2)cc(-c2cc(-c3cccc([N+](=O)[O-])c3)nc(N)n2)n1,–,20.9% [at 11.4 µM] (inactive)
CC(C)NC(=O)N1CCCC2(CCN(C(=O)c3ccncc3)CC2)C1,inactive,–
COc1ccccc1NC(=O)N1CCCC1C(=O)NCc1ccc2c(c1)OCO2 (configuration not stated),inactive,–
CCCN(CCc1ccccc1)[C@H]1CCc2c(O)cccc2C1,inactive,–
Cn1cnc([N+](=O)[O-])c1Sc1nc(N)nc2c1ncn2[C@H]1C[C@H](O)[C@@H](CO)O1,–,-1.03% [at 11.4 µM] (inactive)
c1csc(CNc2ccnc(-c3ccoc3)n2)c1,–,-25.1% [at 2.29 µM] (inactive)
N=c1nc(N)nc(N)n1-c1ccc(S(N)(=O)=O)cc1,–,-1.26% [at 11.4 µM] (inactive)
Cc1ccc2nc(SCc3nc4c(cnn4-c4ccccc4)c(=O)[nH]3)[nH]c2c1,4.47 µM (active),–
O=C(c1n[nH]c(=O)c2ccccc12)N1CCN(C2c3ccccc3-c3ccccc32)CC1,2.82 µM (active),–
CN(Cc1ccco1)c1ncncc1-c1cccc(C#N)c1,–,2.42% [at 2.29 µM] (inactive)
C[N+](C)(CCCOc1ccccc1)c1ccccc1,inactive,–
CCCn1nc2cc(C(=O)NCc3ccccc3OC)ccc2c1OCC,inactive,–

SMILES,AC50,"activity, negative = inhibition"
Nc1ncnc2c1ncn2[C@@H]1O[C@@H](C(=O)NC2CC2)[C@H](O)[C@@H]1O,inactive,–
COc1ccc(-n2c(=O)c(-c3ccccc3)nc3cnc(N4CCOCC4)nc32)cc1,inactive,–
CC(C)c1cc(CN(C)C)c(O)c(C(C)(C)C)c1,–,1.03% [at 11.4 µM] (inactive)
CCN(CC)c1ccc2cc(C(C)=O)c(=O)oc2c1,inactive,–
CC(C)(C)c1ccc(NS(=O)(=O)c2ccc(N)cc2)cc1,–,-10.7% [at 11.4 µM] (inactive)
C=CCC(C(=O)OC)(C(=O)OC)c1ccc([N+](=O)[O-])cn1,inactive,–
CC1(C)Oc2ccc(C#N)cc2[C@H](N2CCCC2=O)[C@H]1O,inactive,–
COc1ccc2[nH]cc(CCNc3cc(-c4cccnc4)ncn3)c2c1,–,-3.3% [at 2.29 µM] (inactive)
COc1cc(=O)n(C)c2c(OC[C@@H](O)C(C)(C)O)cccc12,inactive,–
CCCCCCCOC1(c2ccccc2)OC(=O)c2ccccc21 (configuration not stated),8.91 µM (active),–
CS(=O)(=O)N1CCC[C@@]2(CCN(Cc3nccs3)C2)C1,inactive,–
Clc1ccc2[nH]cc(-c3nnnn3-c3ccccc3)c2c1,5.01 µM (active),–
COc1cc(N[C@@H](C)CCCN)c2ncccc2c1,inactive,–
OC[C@@H]1O[C@H](n2cnc3c(/C=C(\O)c4ccccc4)ncnc32)[C@H](O)[C@@H]1O,–,0.392% [at 11.4 µM] (inactive)
Cc1cccc(N/C(N)=N/c2nc(C)cc(C)n2)c1,inactive,–
Nc1ccc(N(S(=O)(=O)c2ccccc2)S(=O)(=O)c2ccccc2)c(Cl)c1,3.16 µM (active),–
Cc1cc(C)c(-c2cc([C@H](C)O/N=C3/[C@H]4OC4[C@@H](O)[C@H]4[C@H]3CCn3c(=O)n(-c5ccccc5)c(=O)n34)on2)c(C)c1 (some centres not stated),–,-29.1% [at 11.4 µM] (inactive)
CCC(=O)N1CCN(C(=O)c2ccccc2)CC1,inactive,–
CN(C)CC[C@@H](c1ccccc1)c1ccccn1,inactive,–
O=C(c1cc(C(F)(F)F)cc(C(F)(F)F)c1)N1CCC2(CC1)CCN(c1ccccn1)CC2,inactive,–
COc1cccc(OC)c1OCCCCN1CCCC1,inactive,–
CC(CC(=O)O)CC(=O)Nc1ccc(S(N)(=O)=O)cc1 (configuration not stated),inactive,–
O=C(NC(=S)Nc1cccc(Cl)c1N1CCCCC1)c1ccco1,5.01 µM (active),–

SMILES,AC50,"activity, negative = inhibition"
CCC(Sc1nc2cc3c(cc2c(=O)n1Cc1ccco1)OCO3)C(=O)Nc1ccccc1OC (configuration not stated),0.631 µM (active),–
O=C(c1csnn1)N1CCC2(CC1)CN(c1ccncc1)C2,2.51 µM (active),–
CCOC(=O)N1CCN(C(=O)c2ccc3c(=O)n(-c4ccc(OC)cc4)c(=S)[nH]c3c2)CC1,inactive,–
O=C(c1cccc(F)c1)N1CCC2(CCCN(c3ccccc3)C2)CC1,10 µM (active),–
O=C(CSc1ccccn1)Nc1nc2ccc(Br)cc2s1,7.08 µM (active),–
Cc1cc(C)nc(SCC(=O)Nc2ccccc2[N+](=O)[O-])n1,inactive,–
Cc1nc2nc(SCC(=O)NCc3ccco3)nn2c(C)c1Cc1c(F)cccc1Cl,0.708 µM (active),–
CSc1nc(NC2CCCC2)c([N+](=O)[O-])c(NC2CCCC2)n1,2 µM (active),–
NC(=O)C1(N2CCCCC2)CCN(C(=O)c2cccn3c(=O)c4cc(Cl)ccc4nc23)CC1,3.98 µM (active),–
CCCOc1ccc(/C=C/C(=O)Nc2ccc([N+](=O)[O-])cc2C)cc1OC,inactive,–
CN(C)Cc1ccccc1-c1nccc(NC2CC2)n1,–,5.88% [at 2.29 µM] (inactive)
COc1ccc(/C=C2/S/C(=N/N=C3\CC4CCC3(C)C4(C)C)NC2=O)cc1 (configuration not stated),8.91 µM (active),–
CN(C)Cc1ccccc1-c1ccc2ncnc(N3CCOCC3)c2c1,–,8.68% [at 2.29 µM] (inactive)
CC1CCN(C(=O)c2ccc(COc3ccccc3Cl)o2)CC1,17.8 µM (active),–
CCC(=O)OCC(=O)[C@@]1(OC(=O)CC)[C@H](C)C[C@@H]2[C@H]3CCC4=CC(=O)C=C[C@]4(C)[C@]3(Cl)[C@@H](O)C[C@@]21C,–,-6.62% [at 25.6 µM] (inactive)
Cc1ccc(OCCNC(=O)c2cc(-n3cnnc3)ccc2Cl)cc1C,11.2 µM (active),–
Cc1cc(N)c2ccccc2[n+]1CCCCCCCCCC[n+]1c(C)cc(N)c2ccccc21,inactive,–
COC(=O)C1CC1C(NC(=O)[C@@H]1CCCN1)c1ccccc1 (some centres not stated),inactive,–
COc1ccccc1CN1CC[C@@]2(CCCN(C(=O)c3cccn3C)C2)C1,inactive,–
CS(=O)(=O)c1nc2ccccc2n1Cc1ccccc1,inactive,–
N=C(N)c1ccc(N=Nc2c(O)ccc3c2[nH]c2ccccc23)cc1,–,-5.45% [at 11.4 µM] (inactive)
O=C(CNC(=O)/C(=C\c1ccccc1)NC(=O)c1ccc(Br)cc1)OCc1ccccc1,3.55 µM (active),–
CCn1c(SCC(=O)Nc2sc3c(c2C(N)=O)CCC(C)C3)nnc1-c1ccco1 (configuration not stated),3.16 µM (active),–

SMILES,AC50,"activity, negative = inhibition"
O=C(Nc1ccccc1)OCc1cc(-c2ccc(Cl)cc2)on1,2.82 µM (active),–
COc1cc(-c2nnc(COC(=O)c3c4c(nc5ccccc35)CCCC4)o2)cc(OC)c1OC,2 µM (active),–
CN(C)c1ncc2nc(-c3cccc(C#N)c3)c(=O)n(C[C@H]3CCCO3)c2n1,inactive,–
O=S(=O)(O)c1ccc2cc(N=Nc3cc(S(=O)(=O)O)c4cccnc4c3O)ccc2c1,–,-4.09% [at 11.4 µM] (inactive)
O=C(c1ccc2c(c1)N(Cc1ccc(F)cc1)C(=O)CS2)N1CCOCC1,17.8 µM (active),–
CC(/C=N/NC(=O)c1cccc([N+](=O)[O-])c1)=C\c1ccccc1,0.355 µM (active),–
CC(C)CN(C)c1nc(N)c(C(=O)N=C(N)N)nc1Cl,inactive,–
COCCCN=CC1=C(O)CC(C)(C)CC1=O,inactive,–
CC(=O)N[C@@H](CC(=O)O)C(=O)N[C@@H](CCC(=O)O)C(=O)O (Ac-Asp-Glu-OH),inactive,–
COc1ccc(C(=O)N2CCC3(CC2)CN(Cc2ccc(C#N)cc2)C3)cc1,inactive,–
COCCCNC(=O)C1C2C=CC3(CN(Cc4ccc(C)cc4)C(=O)C13)O2 (configuration not stated),inactive,–
CCCCCC(=O)N1CCCC(c2nc(-c3ccc(OC)cc3)no2)C1 (configuration not stated),3.55 µM (active),–
COC(=O)c1cc(-c2ccccc2)sc1NC(=O)CN1C(=O)c2ccccc2C1=O,2.82 µM (active),–
CN(CCc1ccc(Cl)c(Cl)c1)C[C@@H](O)COc1ccc(NS(C)(=O)=O)cc1,2.51 µM (active),–
CCOC(=O)CSC1=C(C#N)C(c2sccc2C)C(C(C)=O)=C(C)N1 (configuration not stated),1.78 µM (active),–
COc1cccc([C@@H]2Oc3ccc(OC)cc3/C(=N/O[C@@H](C)c3cn([C@H]4COC[C@H]4O)nn3)[C@@H]2O)c1,–,-15.5% [at 11.4 µM] (inactive)
CC(C)(C)OC(=O)N1CCCC1C(=O)NCCc1ccccc1 (configuration not stated),inactive,–
O=C(O)C(Cc1cccs1)C(=O)O,–,-6.54% [at 11.4 µM] (inactive)
O=c1c(-c2cccc(F)c2)nc2cncnc2n1C1CC1,inactive,–
Clc1ccc2c(N3CCC(CCC4CCN(c5ncnc6cc(Cl)ccc56)CC4)CC3)ncnc2c1,–,-21% [at 11.4 µM] (inactive)
Cc1ccccc1Cn1c(Cc2ccccc2)nc2ccccc21,5.01 µM (active),–
CCCCCCCCCCCC1=C(O)C(=O)C=C(O)C1=O,inactive,–
C=C1c2cccc(O)c2C(O)=C2C(=O)[C@@]3(O)C(O)=C(C(N)=O)C(=O)[C@@H](N(C)C)[C@@H]3[C@@H](O)[C@H]12,inactive,–

# Reference: PubChem BioAssay AID1851 (National Center for Advancing Translational Sciences (NCATS), 2009)
